This note sets out measurements from ChEMBL document CHEMBL5606460, “ASAP - DENV-2 NS2B-NS3 protease fluorescence single point” (2024).

The campaign covered roughly 2,000 compounds. About 110 (5.5%) showed an effect of 50% or more. Many of the other results were omitted from the sample, so strong results are more common in it than they were.

The target of this assay is Genome polyprotein (dengue virus type 2) (UniProt P29990).
[1] abbreviates: Thailand/16681/1984, Concentration 25.0 uM, Number of replicates 1.0.

`NCc1cccc(NC(=O)[C@@H](NC(=O)OCc2ccccc2)c2ccc(F)cc2)c1`: the inhibition was -4.62% (Thailand/16681/1984, Concentration 49.5 uM, Number of replicates 2.0, Standard deviation 2.4011437232418986 %); -3.96% (Thailand/16681/1984, Concentration 99.01 uM, Number of replicates 2.0, Standard deviation 1.9050608177527883 %); -3.52% (Thailand/16681/1984, Concentration 198.0 uM, Number of replicates 2.0, Standard deviation 2.2061626239616485 %).
For `CCCCCC(=O)N[C@H](C(=O)NCc1ccc(NC(=N)N)cc1)c1ccc(OCc2ccccc2)cc1`, the inhibition came to 0.374% (Thailand/16681/1984, Concentration 49.5 uM, Number of replicates 2.0, Standard deviation 0.35669280924008506 %); 2.1% (Thailand/16681/1984, Concentration 99.01 uM, Number of replicates 2.0, Standard deviation 0.1951319007042223 %); 11.9% (Thailand/16681/1984, Concentration 198.0 uM, Number of replicates 2.0, Standard deviation 2.320076788942105 %).
Turning to `NCc1cccc(NC(=O)Cc2ccc(OCc3ccccc3)cc2)c1`, the inhibition (Thailand/16681/1984, Concentration 49.5 uM, Number of replicates 2.0, Standard deviation 0.3616312555788717 %) was -3.09%; the inhibition (Thailand/16681/1984, Concentration 99.01 uM, Number of replicates 2.0, Standard deviation 0.27421312838327405 %) is -2.89%; the inhibition (Thailand/16681/1984, Concentration 198.0 uM, Number of replicates 2.0, Standard deviation 0.0354621897496722 %) is -1.31%.
Turning to `NCc1cccc(NC(=O)[C@@H](NC(=O)OCc2ccccc2)c2ccccc2)c1`, the inhibition reads like this: (Thailand/16681/1984, Concentration 49.5 uM, Number of replicates 2.0, Standard deviation 1.0300513707602847 %) 0.869%; (Thailand/16681/1984, Concentration 99.01 uM, Number of replicates 2.0, Standard deviation 0.7240873671299501 %) 0.819%; (Thailand/16681/1984, Concentration 198.0 uM, Number of replicates 2.0, Standard deviation 0.6193503939215136 %) 0.644%.
As to `CCCCCC(=O)N[C@H](C(=O)NCc1ccc(N)nc1)c1ccc(OCc2ccccc2)cc1`, the inhibition runs as follows: (Thailand/16681/1984, Concentration 49.5 uM, Number of replicates 2.0, Standard deviation 0.5514996049599625 %) -5.35%; (Thailand/16681/1984, Concentration 99.01 uM, Number of replicates 2.0, Standard deviation 6.42872691267386 %) 2.25%; (Thailand/16681/1984, Concentration 198.0 uM, Number of replicates 2.0, Standard deviation 0.7744386054656718 %) -1.4%.
On to `CCCCCC(=O)N[C@H](C(=O)NCc1cccc(CN)c1)c1ccc(OCc2ccccc2)cc1`, for which the inhibition (Thailand/16681/1984, Concentration 49.5 uM, Number of replicates 2.0, Standard deviation 0.6286197397778024 %) was -3.44%; the inhibition (Thailand/16681/1984, Concentration 99.01 uM, Number of replicates 2.0, Standard deviation 10.030102962525104 %) came out at 65.8%; the inhibition (Thailand/16681/1984, Concentration 198.0 uM, Number of replicates 2.0, Standard deviation 0.2962336766184579 %) stood at 98.7%.
In the case of `NCc1cccc(NC(=O)[C@@H](CCC(N)=O)NC(=O)OCc2ccccc2)c1`, the inhibition reads like this: (Thailand/16681/1984, Concentration 49.5 uM, Number of replicates 2.0, Standard deviation 0.6750820884014238 %) -3.1%; (Thailand/16681/1984, Concentration 99.01 uM, Number of replicates 2.0, Standard deviation 2.465072002477128 %) -1.7%; (Thailand/16681/1984, Concentration 198.0 uM, Number of replicates 2.0, Standard deviation 2.5897319885400165 %) -0.981%.
As to `O=Cc1ccc(N2CCC(C(=O)N3CCC(=C4c5ccc(Cl)cc5CCc5cccnc54)CC3)CC2)cc1`, the inhibition under setting [1] is -7.77%.
`Cc1cc(CO)c2cccc(Cc3cccc(C(=O)N4CC[C@@H](O)C4)c3)c2n1`: the inhibition was -6.42% (Thailand/16681/1984, Concentration 49.95 uM, Number of replicates 2.0, Standard deviation 0.8940031033980441 %) and -4.22% (Thailand/16681/1984, Concentration 99.9 uM, Number of replicates 2.0, Standard deviation 1.7851314545528572 %).
Turning to `Cc1cc(NC(=O)c2[nH]c([C@H]3CCCNC3)nc2C)n[nH]1`, the inhibition (Thailand/16681/1984, Concentration 49.5 uM, Number of replicates 2.0, Standard deviation 0.1819338679741269 %) was -0.694%; the inhibition (Thailand/16681/1984, Concentration 99.01 uM, Number of replicates 2.0, Standard deviation 0.4335851561467917 %) is -1.03%; the inhibition (Thailand/16681/1984, Concentration 198.0 uM, Number of replicates 2.0, Standard deviation 0.7148425402027826 %) is -1.18%.
Turning to `O=Cc1ccc(N2CCC(C(=O)Nc3nnc(Cl)cc3Br)CC2)cc1`, under setting [1], the inhibition came to 33%.
Regarding `Cc1cc(CO)c2cccc(Cc3cccc(NC(=O)c4cccc(Cn5cncn5)c4)c3)c2n1`, the inhibition (Thailand/16681/1984, Concentration 49.95 uM, Number of replicates 2.0, Standard deviation 0.03445572300723204 %) is -2.36% and the inhibition (Thailand/16681/1984, Concentration 99.9 uM, Number of replicates 2.0, Standard deviation 1.2505418184916173 %) turned out to be 1.37%.
As for `O=Cc1ccc(N2CCC(C(=O)NCC(=O)c3ccccc3F)CC2)cc1`, the inhibition under setting [1] was found to be 12.6%.
On the same count and under the same terms, the figure for `O=Cc1ccc(N2CCC(C(=O)N[C@@H]3CCCN(Cc4ccccc4)C3)CC2)cc1` is 13.3%.
For `CSCC[C@H](NC(=O)OC(C)(C)C)C(=O)N1CCC[C@H]1C(=O)N1CCNCC1`, the inhibition was -1.01% (Thailand/16681/1984, Concentration 49.5 uM, Number of replicates 2.0, Standard deviation 0.18656479510110988 %); -1.03% (Thailand/16681/1984, Concentration 99.01 uM, Number of replicates 2.0, Standard deviation 0.6673278690655411 %); -0.61% (Thailand/16681/1984, Concentration 198.0 uM, Number of replicates 2.0, Standard deviation 0.6237960118923063 %).
As for `CNC(=O)C[C@@H](C)NS(=O)(=O)c1ccc(Oc2ccccc2Cl)cc1`, the inhibition by setting is: (Thailand/16681/1984, Concentration 49.5 uM, Number of replicates 2.0, Standard deviation 1.3030195128486834 %) 0.058%; (Thailand/16681/1984, Concentration 99.01 uM, Number of replicates 2.0, Standard deviation 1.4693139392091605 %) 1.01%; (Thailand/16681/1984, Concentration 198.0 uM, Number of replicates 2.0, Standard deviation 0.5754244321045655 %) 1.94%.
`CCN(Cc1cnn(CC)c1)C(=O)C1CCN(c2ccc(C=O)cc2)CC1`: the inhibition under setting [1] was determined as 12.7%.
Consider `NCc1cccc(CNC(=O)[C@@H](NC(=O)OCc2ccccc2)c2ccc(OCc3ccccc3)cc2)c1`, for which the inhibition runs as follows: (Thailand/16681/1984, Concentration 49.5 uM, Number of replicates 2.0, Standard deviation 0.05305782465339428 %) 100%; (Thailand/16681/1984, Concentration 99.01 uM, Number of replicates 2.0, Standard deviation 0.03132758391075349 %) 99.6%; (Thailand/16681/1984, Concentration 198.0 uM, Number of replicates 2.0, Standard deviation 0.04155072348555595 %) 99.5%.
For `O=C(N[C@H](C(=O)O)c1ccc(OCc2ccccc2)cc1)OCc1ccccc1`, the inhibition runs as follows: (Thailand/16681/1984, Concentration 49.5 uM, Number of replicates 2.0, Standard deviation 1.5755205914644184 %) 1.16%; (Thailand/16681/1984, Concentration 99.01 uM, Number of replicates 2.0, Standard deviation 1.1157080020325059 %) 3.53%; (Thailand/16681/1984, Concentration 198.0 uM, Number of replicates 2.0, Standard deviation 0.14215963415330513 %) 10.6%.
Regarding `NCc1ccc(NC(=O)[C@@H](NC(=O)OCc2ccccc2)c2ccc(OCc3ccccc3)cc2)cc1`, the inhibition stood at 1.85% (Thailand/16681/1984, Concentration 49.5 uM, Number of replicates 2.0, Standard deviation 0.2921733335266154 %); 1.48% (Thailand/16681/1984, Concentration 99.01 uM, Number of replicates 2.0, Standard deviation 0.5182536650923871 %); 1.92% (Thailand/16681/1984, Concentration 198.0 uM, Number of replicates 2.0, Standard deviation 0.5806748336109616 %).
As for `Cc1cc(CO)c2cccc(CC(=O)NCc3ccc(S(N)(=O)=O)cc3)c2n1`, the inhibition reads like this: (Thailand/16681/1984, Concentration 49.95 uM, Number of replicates 2.0, Standard deviation 1.717051818740604 %) 21.3%; (Thailand/16681/1984, Concentration 99.9 uM, Number of replicates 2.0, Standard deviation 5.294472274247832 %) 43.7%.
For `Cc1cc(CO)c2cccc(Cc3cccc(C(=O)NCc4ccc(S(N)(=O)=O)cc4)c3)c2n1`, the inhibition reads like this: (Thailand/16681/1984, Concentration 49.95 uM, Number of replicates 2.0, Standard deviation 0.214877109175697 %) 5.4%; (Thailand/16681/1984, Concentration 99.9 uM, Number of replicates 2.0, Standard deviation 0.2579967069502225 %) 18%.
Turning to `Cc1cc(CO)c2cccc(CC(=O)N(c3ncccn3)S(=O)(=O)c3ccc(N)cc3)c2n1`, the inhibition runs as follows: (Thailand/16681/1984, Concentration 49.95 uM, Number of replicates 2.0, Standard deviation 0.013152514133703636 %) 99.6%; (Thailand/16681/1984, Concentration 99.9 uM, Number of replicates 2.0, Standard deviation 0.02076996694616858 %) 99.4%.
On to `Cc1cc(CO)c2cccc(Cc3ccccc3C(=O)N(c3ncccn3)S(=O)(=O)c3ccc(N)cc3)c2n1`, for which the inhibition (Thailand/16681/1984, Concentration 49.95 uM, Number of replicates 2.0, Standard deviation 1.284948840815395 %) turned out to be 27.7% and the inhibition (Thailand/16681/1984, Concentration 99.9 uM, Number of replicates 2.0, Standard deviation 0.4850893215235289 %) was 47.5%.
`Cc1cc(CO)c2cccc(Cc3cccc(C(=O)N(c4ncccn4)S(=O)(=O)c4ccc(N)cc4)c3)c2n1`: the inhibition runs as follows: (Thailand/16681/1984, Concentration 49.95 uM, Number of replicates 2.0, Standard deviation 1.2554851591331873 %) 27.5%; (Thailand/16681/1984, Concentration 99.9 uM, Number of replicates 2.0, Standard deviation 1.7606970720097574 %) 55.5%.
On to `Cc1cc(CO)c2cccc(NC(=O)NCc3ccc(N)cc3)c2n1`, for which the inhibition reads like this: (Thailand/16681/1984, Concentration 49.95 uM, Number of replicates 2.0, Standard deviation 1.081774899946809 %) 4.55%; (Thailand/16681/1984, Concentration 99.9 uM, Number of replicates 2.0, Standard deviation 2.6483447678271466 %) 14.1%.
As for `CC(=O)N[C@@H](CCCCN)C(=O)Nc1cccc(Cc2cccc3c(CO)cc(C)nc23)c1`, the inhibition reads like this: (Thailand/16681/1984, Concentration 49.95 uM, Number of replicates 2.0, Standard deviation 0.858525740782908 %) -3.5%; (Thailand/16681/1984, Concentration 99.9 uM, Number of replicates 2.0, Standard deviation 1.064156674332285 %) 6.38%.
